# In the supplement of paper PMC7156485:
# “And” between values parts separate entries of the source, which are not always exact repeats. Equal values may be shown once. ± gives the standard deviation of the averaged measurements.
# Legend:
# Conditions in all cases: concentration: 10 µM; 24 h
# HCC1569 [1] = experiment: cell number relative to DMSO (% of DMSO); higher = more cells (less growth inhibition / toxicity)
# In short: (§1)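 In 384-well plates holding 800 HCC1569 or TDF cells per well in RPMI with 10% FBS, compounds were tested at 10 µM for 24 h at 37 °C in triplicate. Fixation used 3.7% formaldehyde. Staining used a rabbit anti-H1.0 antibody with an AlexaFluor 647 secondary, plus DAPI. Each value, H1.0 nuclear intensity or cell number, is a median of replicates shown as percent of the plate control, and HCC1569 values were smoothed for positional effects.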
# TDF [2] = experiment: as above
# In short: as §1
# TDF [3] = experiment: H1.0 immunofluorescence intensity relative to DMSO (% of DMSO); higher = stronger H1.0 induction, active = 120 or more
# In short: as §1
# HCC1569 [4] = experiment: H1.0 immunofluorescence intensity relative to DMSO (% of DMSO); higher = stronger H1.0 induction, active = 140 or more
# In short: as §1
# 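For H1.0 immunofluorescence intensity relative to DMSO in this document: TDF is a line of transformed human dermal fibroblasts of mesenchymal origin.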
# 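For cell number relative to DMSO in this document: TDF denotes transformed human dermal fibroblasts of mesenchymal origin.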
compound,measurement,setting,value
Cc1ccc(NC(=O)c2cccc(N(C)C)c2)cc1NC(=O)c1ccc(O)cc1,cell number,HCC1569 [1],92.1 and 95.3
same,cell number,TDF [2],100 and 94.1
same,H1.0 immunofluorescence intensity,TDF [3],96.7 (inactive) and 105 (inactive)
same,H1.0 immunofluorescence intensity,HCC1569 [4],110 (inactive) and 119 (inactive)
COc1c2occc2c(OC)c2c(=O)cc(C)oc12 [Khellin],cell number,HCC1569 [1],101
same,cell number,TDF [2],76.6
same,H1.0 immunofluorescence intensity,TDF [3],111 (inactive)
same,H1.0 immunofluorescence intensity,HCC1569 [4],100 (inactive)
CC(CCc1ccccc1)NCC(O)c1ccc(O)c(C(N)=O)c1.Cl (stereo unspecified) [Labetalol hydrochloride],cell number,HCC1569 [1],101
same,cell number,TDF [2],106
same,H1.0 immunofluorescence intensity,TDF [3],83.5 (inactive)
same,H1.0 immunofluorescence intensity,HCC1569 [4],99.3 (inactive)
COc1cc(C(C)=O)cc(-c2cc(C(C)=O)cc(OC)c2O)c1O,cell number,HCC1569 [1],100
same,cell number,TDF [2],110
same,H1.0 immunofluorescence intensity,TDF [3],93.8 (inactive)
same,H1.0 immunofluorescence intensity,HCC1569 [4],100 (inactive)
Clc1ccc(C(Cn2ccnc2)OCc2csc3c(Cl)cccc23)c(Cl)c1 (stereo unspecified) [Sertaconazole],cell number,HCC1569 [1],95
same,cell number,TDF [2],97.9
same,H1.0 immunofluorescence intensity,TDF [3],91.4 (inactive)
same,H1.0 immunofluorescence intensity,HCC1569 [4],114 (inactive)
CCCCCCCCC=CCCCCCCCCCCCCC(=O)O [14(E)-Tricosenoic acid],cell number,HCC1569 [1],98.3
same,cell number,TDF [2],98.1
same,H1.0 immunofluorescence intensity,TDF [3],93.3 (inactive)
same,H1.0 immunofluorescence intensity,HCC1569 [4],104 (inactive)
CC1OC(OCC2OC(Oc3c(-c4ccc(O)c(O)c4)oc4cc(O)cc(O)c4c3=O)C(O)C(O)C2O)C(O)C(O)C1O (stereo unspecified) [Rutin],cell number,HCC1569 [1],107
same,cell number,TDF [2],102
same,H1.0 immunofluorescence intensity,TDF [3],91.6 (inactive)
same,H1.0 immunofluorescence intensity,HCC1569 [4],88 (inactive)
CC(CN1c2ccccc2Sc2ccccc21)N(C)C.Cl (stereo unspecified) [Promethazine hydrochloride],cell number,HCC1569 [1],105
same,cell number,TDF [2],96.9
same,H1.0 immunofluorescence intensity,TDF [3],109 (inactive)
same,H1.0 immunofluorescence intensity,HCC1569 [4],106 (inactive)
Cl.Cl.O=C(O)COCCN1CCN(C(c2ccccc2)c2ccc(Cl)cc2)CC1 (stereo unspecified) [Cetirizine 2HCl],cell number,HCC1569 [1],98.9
same,cell number,TDF [2],102
same,H1.0 immunofluorescence intensity,TDF [3],94.3 (inactive)
same,H1.0 immunofluorescence intensity,HCC1569 [4],104 (inactive)
O=C(O)c1ccc(O)c2ncccc12 [8-hydroxy-5-quinolinecarboxylic acid],cell number,HCC1569 [1],102
same,cell number,TDF [2],99.2
same,H1.0 immunofluorescence intensity,TDF [3],94.9 (inactive)
same,H1.0 immunofluorescence intensity,HCC1569 [4],98 (inactive)
Cl.NCCc1ccc(O)c(O)c1 [Dopamine hydrochloride],cell number,HCC1569 [1],106
same,cell number,TDF [2],100
same,H1.0 immunofluorescence intensity,TDF [3],93.5 (inactive)
same,H1.0 immunofluorescence intensity,HCC1569 [4],89.7 (inactive)
CCC1(C)CC(=O)NC1=O (stereo unspecified) [Ethosuximide],cell number,HCC1569 [1],102
same,cell number,TDF [2],98.8
same,H1.0 immunofluorescence intensity,TDF [3],94.1 (inactive)
same,H1.0 immunofluorescence intensity,HCC1569 [4],88 (inactive)
N#CC(=Cc1ccc(O)c(O)c1)C(=O)NCCc1ccccc1 [Tyrphostin AG 698],cell number,HCC1569 [1],84.3
same,cell number,TDF [2],91
same,H1.0 immunofluorescence intensity,TDF [3],87.8 (inactive)
same,H1.0 immunofluorescence intensity,HCC1569 [4],119 (inactive)
CCOC(=O)c1ncn2c1CN(C)C(=O)c1cc(F)ccc1-2 [Flumazenil],cell number,HCC1569 [1],104 ± 7.3
same,cell number,TDF [2],97.3 ± 3.1
same,H1.0 immunofluorescence intensity,TDF [3],98.2 (inactive)
same,H1.0 immunofluorescence intensity,HCC1569 [4],93.6 (inactive)
COc1cc(C(=O)OCCC[NH+]2CCC[NH+](CCCOC(=O)c3cc(OC)c(OC)c(OC)c3)CC2)cc(OC)c1OC.[Cl-].[Cl-] [Dilazep hydrochloride],cell number,HCC1569 [1],94.8
same,cell number,TDF [2],90.1
same,H1.0 immunofluorescence intensity,TDF [3],108 (inactive)
same,H1.0 immunofluorescence intensity,HCC1569 [4],107 (inactive)
Cc1ccc(-c2c(-c3nn(C)c4ncnc(N5CC[C@H](N6CCCCC6)C5)c34)cnn2C)cc1,cell number,HCC1569 [1],99.6
same,cell number,TDF [2],96.4
same,H1.0 immunofluorescence intensity,TDF [3],103 (inactive)
same,H1.0 immunofluorescence intensity,HCC1569 [4],99.2 (inactive)
CC(C)NCC(O)COc1ccc(CC(N)=O)cc1 (stereo not drawn) [R(+)-Atenolol],cell number,HCC1569 [1],98.9
same,cell number,TDF [2],109
same,H1.0 immunofluorescence intensity,TDF [3],90.9 (inactive)
same,H1.0 immunofluorescence intensity,HCC1569 [4],95.4 (inactive)
CCCCCCCCCCC1=C(C)C(=O)C(OC)=C(OC)C1=O [Decylubiquinone],cell number,HCC1569 [1],101
same,cell number,TDF [2],89.2
same,H1.0 immunofluorescence intensity,TDF [3],94.8 (inactive)
same,H1.0 immunofluorescence intensity,HCC1569 [4],91.8 (inactive)
CCC1=C(C)CN(C(=O)NCCc2ccc(S(=O)(=O)NC(=O)NC3CCC(C)CC3)cc2)C1=O (stereo unspecified) [Glimepiride],cell number,HCC1569 [1],102
same,cell number,TDF [2],111
same,H1.0 immunofluorescence intensity,TDF [3],93.1 (inactive)
same,H1.0 immunofluorescence intensity,HCC1569 [4],106 (inactive)
C=CC[C@H](N)C(=O)O [L-allylglycine],cell number,HCC1569 [1],101
same,cell number,TDF [2],99.3
same,H1.0 immunofluorescence intensity,TDF [3],95.9 (inactive)
same,H1.0 immunofluorescence intensity,HCC1569 [4],92.4 (inactive)
COc1ccccc1NC(=O)Nc1nc(-c2cccnc2)nc2ccccc12,cell number,HCC1569 [1],97.6
same,cell number,TDF [2],102
same,H1.0 immunofluorescence intensity,TDF [3],95.1 (inactive)
same,H1.0 immunofluorescence intensity,HCC1569 [4],104 (inactive)
CC1CNCCN1S(=O)(=O)c1cccc2cnccc12.Cl.Cl (stereo unspecified),cell number,HCC1569 [1],101
same,cell number,TDF [2],105
same,H1.0 immunofluorescence intensity,TDF [3],88.4 (inactive)
same,H1.0 immunofluorescence intensity,HCC1569 [4],83 (inactive)
OC(CS)C(O)CS (stereo unspecified),cell number,HCC1569 [1],103
same,cell number,TDF [2],104
same,H1.0 immunofluorescence intensity,TDF [3],93.7 (inactive)
same,H1.0 immunofluorescence intensity,HCC1569 [4],102 (inactive)
COc1ccc(C2Sc3ccccc3N(CCN(C)C)C(=O)C2OC(C)=O)cc1 (stereo unspecified) [Diltiazem],cell number,HCC1569 [1],104
same,cell number,TDF [2],107
same,H1.0 immunofluorescence intensity,TDF [3],92 (inactive)
same,H1.0 immunofluorescence intensity,HCC1569 [4],101 (inactive)
